# Source: PubChem BioAssay (NCATS)
# Inconclusive results are not listed. Entries that show only a call come without a potency. Activity calls are given as the source filed them. Calls come from the whole dose curve; as a rule, active = well fitted cell-killing curve with a large enough effect; inconclusive = small, poorly fitted or top-dose-only effect, or effect the other way; inactive = no such curve, though single readings can be large or run the other way.
# Experiment: Viability qHTS for spleen associated tyrosine kinase inhibitor (SYKi) naive MV4-11 cells (AID 1963823); note: nearly all actives have a fitted effect of over 40% in size
# In short: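 In this viability screen, compounds acted on SYK inhibitor naive MV4-11 cells for three days (72 hr, 37 C). Remaining viable cells were measured by CellTiter-Glo luminescence following a 10 min room-temperature development.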
# Potency is the fitted concentration of half-maximal effect.
row,SMILES,Potency
1,C=C1C[C@]23C[C@H]1[C@@H](O)C[C@H]2[C@@]12C=C[C@H](O)[C@@](C)(C(=O)O1)[C@H]2[C@@H]3C(=O)O,inactive
2,C=C1C[C@]23C[C@H]1CC[C@H]2[C@@]12CC[C@H](O)[C@@](C)(C(=O)O1)[C@H]2[C@@H]3C(=O)O,inactive
3,CC1(C)CCCC2(C)C(CO)C3CCC2C31 (configuration not stated),inactive
4,C=C1CC[C@@H](O)[C@]2(C)C[C@H]3OC(=O)C(=C)[C@H]3CC12 (some centres not stated),14.6 µM (active)
5,O=C(/C=C/c1ccc(O)c(O)c1)O[C@H]1[C@H](OC2CCCCC2O)O[C@H](CO)[C@@H](O)[C@@H]1O (some centres not stated),inactive
6,Cc1ccccc1N1CCN(S(=O)(=O)C[C@]23CC[C@H](C[C@@H]2NC(=O)[C@@H](N)CCS(C)(=O)=O)C3(C)C)CC1,inactive
7,COc1cc(OC)cc(N2CCN(C(=O)Nc3nc4cc(F)ccc4nc3OC)CC2)c1,0.934 µM (active)
8,COc1cc(C2OCC3C(c4ccc(OC5OC(CO)C(O)C(O)C5O)c(OC)c4)OCC23)ccc1O (configuration not stated),inactive
9,COc1ccc(CCN(C)CCCC(C#N)(c2cc(OC)c(OC)c(OC)c2)C(C)C)cc1OC (configuration not stated),23.7 µM (active)
10,CC1CCC2C(C)(C)C(O)CCC2(C)C12Cc1c(O)cc3c(c1O2)CN=C3N (configuration not stated),inactive
11,O=C(O[C@H]1[C@H](Oc2ccc(O)cc2CO)O[C@H](CO)[C@@H](O)[C@@H]1O)c1ccccc1,inactive
12,C[C@]12CCC[C@](C)(C(=O)O)C1[C@@H](O)[C@@H](O)C13CC(CCC12)C(CO)(O[C@@H]1O[C@H](CO)[C@@H](O)[C@H](O)[C@H]1O)C3 (some centres not stated),inactive
